This is an account of results in PubChem BioAssay (EPA / NIEHS).

The term AC50 denotes the midpoint of the concentration-response curve, whichever way the signal moves.

Read-out in assay [1]: Interleukin 2 (IL2), IL2 (gene 3558)
Put plainly: BSK_BT_xIL2: BioMAP Diversity Plus: BT Assay for Interleukin 2 (IL2) Biomarker Activity (AID 2284245). The note with it: primary human B cells with PBMC. A digest of the protocol:
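Co-cultures of primary human B cells and PBMC are treated with chemical and sampled at 24 h. IL-2 secretion is quantified by Luminex xMAP, with DMSO-treated wells as baseline.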

Read-out in assay [2]: Basic fibroblast growth factor (bFGF), FGF2 (gene 2247)
In words: BSK_MyoF_bFGF: BioMAP Diversity Plus: MyoF Assay for Basic fibroblast growth factor (bFGF) Biomarker Activity (AID 2284246). The note with it: primary human lung fibroblasts. A digest of the protocol:
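Fibroblasts from human lung, 24 h dosing. bFGF by ELISA; gain of signal over DMSO.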

Read-out in assay [3]: Collagen IV, COL4A1 (gene 1282)
In words: BSK_MyoF_CollagenIV: BioMAP Diversity Plus: MyoF Assay for Collagen IV Biomarker Activity (AID 2284247). Conditions: primary human lung fibroblasts. A digest of the protocol:
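Lung fibroblasts (human primary) treated with chemicals were assayed after 24 h for Collagen IV using an ELISA, with DMSO serving as negative control and baseline for a positive-direction fit.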

Read-out in assay [4]: Plasminogen activator inhibitor-1 (PAI1), SERPINE1 (gene 5054)
Put plainly: BSK_MyoF_PAI1: BioMAP Diversity Plus: MyoF Assay for Plasminogen activator inhibitor-1 (PAI1) Biomarker Activity (AID 2284256).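 Also: PAI-1 protein level measured by ELISA in fibroblast cultures; PAI-1 read 24 h after compound addition.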 Conditions: primary human lung fibroblasts. An outline of the steps:
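MyoF lung fibroblasts, human primary; compound 24 h; PAI-1 ELISA; positive-direction fit vs DMSO baseline; parallel SRB total-protein staining for cytotoxicity.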

Read-out in assay [5]: Interleukin-8 (IL8), CXCL8 (gene 3576)
Put plainly: BSK_MyoF_IL8: BioMAP Diversity Plus: MyoF Assay for Interleukin-8 (IL8) Biomarker Activity (AID 2284261). Conditions: primary human lung fibroblasts. An outline of the steps: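 Lung fibroblasts (human primary) → chemical exposure → 24 h → IL-8 measured by ELISA. Signal increase scored versus DMSO control.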

Read-out in a further assay: Decorin, DCN (gene 1634)
In words: BSK_MyoF_Decorin: BioMAP Diversity Plus: MyoF Assay for Decorin Biomarker Activity (AID 2284265). Conditions: primary human lung fibroblasts. A digest of the protocol: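 ELISA readout of decorin, 24 h post-dosing; primary human lung fibroblast (MyoF) culture; gain-of-signal fit vs DMSO baseline.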

A short description of assay [6]: BSK_MyoF_SRB: Viability Assessment in the BioMAP Diversity Plus: MyoF Assay (AID 2284267).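 Also: total protein by SRB absorbance in parallel cultures as cytotoxicity measure; cells assessed 24 h after compound addition.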 Conditions: primary human lung fibroblasts. A digest of the protocol:
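In this viability endpoint, fibroblasts from human lung are treated for 24 h, TCA-fixed, SRB-stained (0.1%) and read at 560 nm. Gain of signal relative to DMSO defines activity.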

Read-out in assay [7]: Matrix Metallopeptidase 1 (MMP1), MMP1 (gene 4312)
Put plainly: BSK_MyoF_MMP1: BioMAP Diversity Plus: MyoF Assay for Matrix Metallopeptidase 1 (MMP1) Biomarker Activity (AID 2284268). The note with it: primary human lung fibroblasts. A digest of the protocol: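 Cells: human lung fibroblasts. Exposure: 24 h chemical dosing. Detection: ELISA for MMP1. Analysis: upward fitting against DMSO negative control.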

Read-out in assay [8]: TIMP metallopeptidase inhibitor 1 (TIMP1), TIMP1 (gene 7076)
Put plainly: BSK_MyoF_TIMP1: BioMAP Diversity Plus: MyoF Assay for TIMP metallopeptidase inhibitor 1 (TIMP1) Biomarker Activity (AID 2284269). The note with it: primary human lung fibroblasts. An outline of the steps: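 Fibroblasts from human lung are dosed with chemical, cultured 24 h, and assayed for TIMP-1 by ELISA. Increases over the DMSO baseline are scored, with SRB total-protein staining run in parallel for cytotoxicity.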

Read-out in assay [9]: Collagen I, COL1A1 (gene 1277)
Put plainly: BSK_hDFCGF_CollagenI: BioMAP Diversity Plus: hDFCGF Assay for Collagen I Biomarker Activity (AID 2284250). The note with it: primary human foreskin fibroblasts. A digest of the protocol:
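Readout: Collagen I by ELISA after 24 h compound treatment of primary human foreskin fibroblasts. Endpoint analysed for increases relative to DMSO; total protein by SRB in parallel wells flagged cytotoxicity.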

Read-out in assay [10]: Interferon-inducible T-cell alpha chemoattractant (ITAC), CXCL11 (gene 6373)
Put plainly: BSK_hDFCGF_ITAC: BioMAP Diversity Plus: hDFCGF Assay for Interferon-inducible T-cell alpha chemoattractant (ITAC) Biomarker Activity (AID 2284251). The note with it: primary human foreskin fibroblasts. An outline of the steps:
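Measured by ELISA, the chemokine level serves as the endpoint in human skin fibroblast primary cultures 24 h after compound addition. Increases relative to DMSO-treated wells define activity.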

Read-out in assay [11]: Plasminogen activator inhibitor-1 (PAI1), SERPINE1 (gene 5054)
In words: BSK_KF3CT_PAI1: BioMAP Diversity Plus: KF3CT Assay for Plasminogen activator inhibitor-1 (PAI1) Biomarker Activity (AID 2284252). Conditions: primary human keratinocytes with fibroblasts. A digest of the protocol: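 In this co-culture of primary human keratinocytes and foreskin fibroblasts, PAI-1 was measured by ELISA at 24 h and fitted upward from DMSO.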

Read-out in assay [12]: Interleukin-8 (IL8), CXCL8 (gene 3576)
Put plainly: BSK_KF3CT_IL8: BioMAP Diversity Plus: KF3CT Assay for Interleukin-8 (IL8) Biomarker Activity (AID 2284254). Conditions: primary human keratinocytes with fibroblasts. An outline of the steps:
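IL-8 read-out: ELISA, 24 h post-dose, human skin primary co-culture (keratinocytes + foreskin fibroblasts). DMSO = baseline; positive-direction fit.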

Read-out in assay [13]: Intercellular Adhesion Molecule 1 (ICAM1), ICAM1 (gene 3383)
Put plainly: BSK_BE3C_ICAM1: BioMAP Diversity Plus: BE3C Assay for Intercellular Adhesion Molecule 1 (ICAM1) Biomarker Activity (AID 2284278).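 Also: cell-surface ICAM-1 protein level quantified by ELISA.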 Conditions: primary human bronchial epithelial cells. A digest of the protocol:
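hu bronchial epithelial primary cells, 24 h cpd exposure, ICAM-1 ELISA; gain-of-signal fit vs DMSO baseline.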

Read-out in assay [14]: Interferon-inducible T-cell alpha chemoattractant (ITAC), CXCL11 (gene 6373)
Put plainly: BSK_BE3C_ITAC: BioMAP Diversity Plus: BE3C Assay for Interferon-inducible T-cell alpha chemoattractant (ITAC) Biomarker Activity (AID 2284279). Conditions: primary human bronchial epithelial cells. A digest of the protocol:
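BE3C cells (human primary bronchial epithelium), 24 h compound exposure, I-TAC by ELISA, DMSO = negative control/baseline, positive fitting direction.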

Read-out in assay [15]: Interleukin-8 (IL8), CXCL8 (gene 3576)
In words: BSK_BE3C_IL8: BioMAP Diversity Plus: BE3C Assay for Interleukin-8 (IL8) Biomarker Activity (AID 2284280). Conditions: primary human bronchial epithelial cells. A digest of the protocol: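 Dose human bronchial epithelial cells with chemical; incubate 24 h; quantify IL-8 by ELISA; fit response upward versus DMSO controls.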

Read-out in assay [16]: Epidermal growth factor receptor (EGFR), EGFR (gene 1956)
Put plainly: BSK_BE3C_EGFR: BioMAP Diversity Plus: BE3C Assay for Epidermal growth factor receptor (EGFR) Biomarker Activity (AID 2284281). Conditions: primary human bronchial epithelial cells. A digest of the protocol: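 ELISA read-out of EGFR levels on human bronchial epithelial primary cells collected 24 h post-dosing. DMSO served as negative control and baseline for gain-of-signal fitting.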

Read-out in a further assay: KRT18 (gene 3875)
Put plainly: BSK_BE3C_Keratin818: BioMAP Diversity Plus: BE3C Assay for Keratin 818 Biomarker Activity (AID 2284282). The note with it: primary human bronchial epithelial cells. A digest of the protocol: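 In this multiplexed primary-cell system, bronchial epithelial cells were dosed and harvested at 24 h. Keratin 8/18 was determined by ELISA and analysed for increases over DMSO controls.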

Read-out in assay [17]: Matrix Metallopeptidase 9 (MMP9), MMP9 (gene 4318)
Put plainly: BSK_BE3C_MMP9: BioMAP Diversity Plus: BE3C Assay for Matrix Metallopeptidase 9 (MMP9) Biomarker Activity (AID 2284283). The note with it: primary human bronchial epithelial cells. A digest of the protocol: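 ELISA read-out of MMP-9 after 24 h compound exposure of human lung bronchial epithelial primary cells (BE3C). Fit in gain direction vs DMSO negative control; total protein by SRB in parallel cultures flagged overt cytotoxicity.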

Read-out in assay [18]: Plasminogen activator inhibitor-1 (PAI1), SERPINE1 (gene 5054)
Put plainly: BSK_CASM3C_PAI1: BioMAP Diversity Plus: CASM3C Assay for Plasminogen activator inhibitor-1 (PAI1) Biomarker Activity (AID 2284284).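 Also: PAI-1 protein level measured by ELISA 24 h after dosing.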 Conditions: primary human coronary artery smooth muscle cells.

“And” between values parts separate entries of the source, which are not always exact repeats. Identical values can stand only once. The source made the active and inactive calls. The calls were made as follows: active = hit-call score of the fitted dose curve at least 0.9, where 1 is the maximum; inactive = score below 0.9.

`CCCCNc1ccc(NCCCC)c2c1C(=O)c1ccccc1C2=O`: the outcome is “inactive” in [1]; “inactive” in [2]; “inactive” in assay [3]; “inactive” in assay [4]; “inactive” in assay [5]; “inactive” with Decorin, DCN (gene 1634). The outcome in assay [6], in assay [7] and in assay [8] was inactive.
On to `C=CC=CC=CCCCCC`, for which the outcome in assay [1] was “inactive”; in assay [2] it was “inactive”; in assay [3], “inactive”; in [4], “inactive”; in [5], “inactive”; with Decorin, DCN (gene 1634), “inactive”. Moreover, the result in assay [6], in assay [7] and in [8] was inactive.
On to `C=CCOCC(O)CCl` (stereo not given), for which the outcome in [1] was “inactive”; in assay [2], “inactive”; in assay [3] it was “inactive”; in [4] it was “inactive”; in assay [5], “inactive”; with Decorin, DCN (gene 1634) it was “inactive”. In addition, the outcome in [6], in assay [7] and in [8] was inactive.
With `O=C1CCCN1CCO`, the result in assay [9], in assay [10], in [11], in assay [12], in assay [13] and in assay [14] was inactive. Also, the result (in [15]; in assay [16]; with KRT18 (gene 3875); in assay [17]; in assay [18]) was inactive.
For the compound `CC(C)C(=O)C(C)C`, the outcome in assay [1] is “inactive”; in assay [2], “inactive”; in assay [3] it was “inactive”; in [4], “inactive”; in assay [5], “inactive”; with Decorin, DCN (gene 1634), “inactive”. Besides, the outcome in [6], in assay [7] and in assay [8] was inactive.
Regarding `O=C(c1ccc(O)cc1)c1ccc(O)cc1O`, the result in assay [9], in assay [10], in assay [11], in assay [12], in assay [13] and in assay [14] was inactive. For the same compound, the result (in assay [15]; in [16]; in the assay with KRT18 (gene 3875); in [18]) was inactive. In addition, the AC50 in assay [17] is 20 µM (active) and 9.6 µM (active).
`N#[N+]c1ccc2c(S(=O)(=O)[O-])cccc2c1O`: the outcome is “inactive” in [1]; “inactive” in assay [2]; “inactive” in assay [3]; “inactive” in assay [4]; “inactive” in [5]; “inactive” with Decorin, DCN (gene 1634). Besides, the result in assay [6], in assay [7] and in [8] was inactive.
Regarding `CC1OC1C1CCC2(C)OC2C1` (stereo not given), the outcome in assay [1] is “inactive”; in assay [2], “inactive”; in [3], “inactive”; in assay [4] it was “inactive”; in assay [5], “inactive”; in the assay with Decorin, DCN (gene 1634) it was “inactive”. For the same compound, the result in [6], in assay [7] and in [8] was inactive.
In the case of `O=Nc1ccc(O)cc1`, the outcome in [1] was “inactive”; in assay [2], “inactive”; in [3], “inactive”; in assay [4], “inactive”; in assay [5], “inactive”; with Decorin, DCN (gene 1634), “inactive”. The outcome in assay [6], in assay [7] and in [8] was inactive.
